# This is one part of the list. No count for the full screen is at hand.
# Target: furin, P09958
# Assay: furin cleavage Z-score vs untreated control; higher = more cleavage, active = 3.5 or more, inactive = 1 or less, 8 variable residues between constant flanks
# Outline: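 In 50 mM HEPES pH 7.5 with CaCl2 and NaCl, purified furin was incubated with bead-anchored 8-mer peptide–cDNA fusions at 1:10 enzyme:substrate in 0.01 ml. Incubation times were 7.5, 15 and 30 min. DNA set free by cleavage was adapter-tagged by PCR and sequenced, with read counts taken as abundance. Log counts relative to furin-free reactions, after lowess adjustment and median absolute deviation scaling, form the cleavage Z-score.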
# furin, P09958, sequence (P09958 whole entry): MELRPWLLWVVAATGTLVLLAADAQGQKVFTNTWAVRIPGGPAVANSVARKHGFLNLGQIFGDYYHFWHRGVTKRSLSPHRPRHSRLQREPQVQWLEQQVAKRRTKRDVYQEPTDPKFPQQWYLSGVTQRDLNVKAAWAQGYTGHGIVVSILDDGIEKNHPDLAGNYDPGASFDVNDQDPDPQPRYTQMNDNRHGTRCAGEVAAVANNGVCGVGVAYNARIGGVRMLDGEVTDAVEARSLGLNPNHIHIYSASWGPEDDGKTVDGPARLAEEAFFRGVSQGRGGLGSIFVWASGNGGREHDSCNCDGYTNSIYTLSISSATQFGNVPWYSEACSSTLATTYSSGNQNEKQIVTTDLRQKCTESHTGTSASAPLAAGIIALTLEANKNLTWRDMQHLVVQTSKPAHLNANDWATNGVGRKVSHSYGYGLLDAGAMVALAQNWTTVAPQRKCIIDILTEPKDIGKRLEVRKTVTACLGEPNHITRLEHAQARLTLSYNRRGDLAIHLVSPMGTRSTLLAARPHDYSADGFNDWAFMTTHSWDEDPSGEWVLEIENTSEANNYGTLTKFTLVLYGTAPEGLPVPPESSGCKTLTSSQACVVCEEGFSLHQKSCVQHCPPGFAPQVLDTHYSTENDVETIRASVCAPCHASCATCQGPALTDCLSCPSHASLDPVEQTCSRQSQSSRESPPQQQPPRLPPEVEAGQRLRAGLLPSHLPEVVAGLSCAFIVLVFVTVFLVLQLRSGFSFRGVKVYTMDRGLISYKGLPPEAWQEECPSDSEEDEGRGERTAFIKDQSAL
Sequence,furin cleavage Z-score (7.5 min),furin cleavage Z-score (15 min),furin cleavage Z-score (30 min)
CATLTCGFADAGNASASA [HC223],-1.51 (inactive),-0.777 (inactive),-0.721 (inactive)
CAEVVTSTIVAGNASASA [HC2224],1.34,0.923 (inactive),-0.591 (inactive)
CAIEMEECSQAGNASASA [HC1784],0.115 (inactive),-0.919 (inactive),-0.409 (inactive)
CARRRRAKRSAGNASASA [FS-1481],10 (active),9.95 (active),7.99 (active)
CAMEECCQHLAGNASASA [HC34],0.752 (inactive),-0.68 (inactive),0.844 (inactive)
CAERSREMRAAGNASASA [FS-1120],0.288 (inactive),0.367 (inactive),-1.27 (inactive)
CAHPVREARAAGNASASA [FS-1211],3.66 (active),5.02 (active),5.4 (active)
CAERSRKRRAAGNASASA [FS-417],11.5 (active),10.5 (active),7.42 (active)
CAHPNIEEVAAGNASASA [HC840],0.6 (inactive),-0.828 (inactive),0.48 (inactive)
CAESTRTRRAAGNASASA [FS-1522],8.54 (active),9.73 (active),8.09 (active)
CAERSRVCRCAGNASASA [FS-123],-0.711 (inactive),0.103 (inactive),2.18
CAHYVPESDAAGNASASA [HC1127],-0.402 (inactive),-0.697 (inactive),-1.88 (inactive)
CAHPSRKRRAAGNASASA [FS-132],11.3 (active),11.3 (active),8.53 (active)
CAMNTPGLPVAGNASASA [HC932],0.685 (inactive),0.0364 (inactive),-1.85 (inactive)
CAEVVTSTWGAGNASASA [HC2256],0.945 (inactive),1.37,-1.03 (inactive)
CAMQECSQHLAGNASASA [HC1702],0.311 (inactive),0.512 (inactive),-0.705 (inactive)
CAEEQKLPINAGNASASA [HC1379],0.861 (inactive),-1.11 (inactive),-0.462 (inactive)
CASVPCHRPSAGNASASA [HC2317],0.746 (inactive),0.823 (inactive),0.912 (inactive)
CAIPVRAPRSAGNASASA [FS-442],5.71 (active),3.56 (active),4.32 (active)
CAREFRAHRSAGNASASA [FS-487],1.52,0.689 (inactive),1.39
CAEFERAPRSAGNASASA [FS-524],0.193 (inactive),0.266 (inactive),0.907 (inactive)
CASRKRAPRSAGNASASA [FS-963],10.6 (active),8.82 (active),9.02 (active)

Sequence,furin cleavage Z-score (7.5 min),furin cleavage Z-score (15 min),furin cleavage Z-score (30 min)
CANATRAPRSAGNASASA [FS-63],8.66 (active),8.42 (active),6.36 (active)
CATTPCSGLWAGNASASA [HC1905],0.96 (inactive),1.01,-0.0137 (inactive)
CATSTWVLVGAGNASASA [HC989],-2.25 (inactive),-0.362 (inactive),-1.37 (inactive)
CAYSSMPPLEAGNASASA [HC1353],0.446 (inactive),1.62,1.96
CAERVVCCSMAGNASASA [HC2133],-0.391 (inactive),0.896 (inactive),0.654 (inactive)
CARFPRFVNVAGNASASA [FS-2925],3.2,3.36,7.1 (active)
CAERAPERRDAGNASASA [FS-24],-2.22 (inactive),-0.00906 (inactive),-1.69 (inactive)
CARQPRPAGVAGNASASA [FS-3041],-0.899 (inactive),-0.574 (inactive),-0.629 (inactive)
CARRRRGFRQAGNASASA [FS-2788],2.04,3.6 (active),4.63 (active)
CALGARERRDAGNASASA [FS-1226],13.9 (active),15.5 (active),11.8 (active)
CAVGERFRRDAGNASASA [FS-386],11.7 (active),13 (active),8.87 (active)
CARFPRGVSRAGNASASA [FS-3247],-0.934 (inactive),-0.454 (inactive),-0.752 (inactive)
CAPVCQDHLEAGNASASA [HC935],-0.428 (inactive),-0.153 (inactive),-0.41 (inactive)
CARDGKLPATAGNASASA [HC285],1.05,2.03,0.856 (inactive)
CATTPCLGSWAGNASASA [HC64],0.626 (inactive),0.544 (inactive),0.646 (inactive)
CAAGYGAGVAAGNASASA [HC1087],1.51,-1.39 (inactive),-0.133 (inactive)
CASMPRERRDAGNASASA [FS-92],10.3 (active),12.9 (active),9.32 (active)
CARRRRGLECAGNASASA [FS-2789],6.18 (active),4.95 (active),7.29 (active)
CARRRRERRDAGNASASA [FS-1268],14.1 (active),12.4 (active),10.4 (active)
CARRRRERDDAGNASASA [FS-1922],7.16 (active),10.1 (active),7.38 (active)
CARRRRSGADAGNASASA [FS-2081],1.69,0.662 (inactive),0.709 (inactive)
